# Several values for one entry are separate records, joined by “and”; a condition that tells them apart may be missing. Equal entries are not always repeated. Results filed as inconclusive are left out. Where a call stands in place of a potency, no number is given. More than one record can exist for a structure, and the calls need not agree. Activity calls are given as the source filed them. Calls come from the whole dose curve; as a rule, active = well fitted curve in the direction sought with a large enough effect in the repeat runs; inconclusive = weak or mixed curves; inactive = no such curve, though single readings can be large; an effect the other way counts as inactive or inconclusive.
# Experiments:
# [1] = biological target: Voltage-gated inwardly rectifying potassium channel KCNH2 (Homo sapiens) (UniProt Q12809); assay: Human Ether-a-go-go-Related Gene (hERG) channel small molecule antagonists: fluorescence cell-based qHTS assay (AID 1671200); note: potency is the fitted concentration of half-maximal effect
# Voltage-gated inwardly rectifying potassium channel KCNH2 (Homo sapiens), sequence (Q12809 whole entry, looked up): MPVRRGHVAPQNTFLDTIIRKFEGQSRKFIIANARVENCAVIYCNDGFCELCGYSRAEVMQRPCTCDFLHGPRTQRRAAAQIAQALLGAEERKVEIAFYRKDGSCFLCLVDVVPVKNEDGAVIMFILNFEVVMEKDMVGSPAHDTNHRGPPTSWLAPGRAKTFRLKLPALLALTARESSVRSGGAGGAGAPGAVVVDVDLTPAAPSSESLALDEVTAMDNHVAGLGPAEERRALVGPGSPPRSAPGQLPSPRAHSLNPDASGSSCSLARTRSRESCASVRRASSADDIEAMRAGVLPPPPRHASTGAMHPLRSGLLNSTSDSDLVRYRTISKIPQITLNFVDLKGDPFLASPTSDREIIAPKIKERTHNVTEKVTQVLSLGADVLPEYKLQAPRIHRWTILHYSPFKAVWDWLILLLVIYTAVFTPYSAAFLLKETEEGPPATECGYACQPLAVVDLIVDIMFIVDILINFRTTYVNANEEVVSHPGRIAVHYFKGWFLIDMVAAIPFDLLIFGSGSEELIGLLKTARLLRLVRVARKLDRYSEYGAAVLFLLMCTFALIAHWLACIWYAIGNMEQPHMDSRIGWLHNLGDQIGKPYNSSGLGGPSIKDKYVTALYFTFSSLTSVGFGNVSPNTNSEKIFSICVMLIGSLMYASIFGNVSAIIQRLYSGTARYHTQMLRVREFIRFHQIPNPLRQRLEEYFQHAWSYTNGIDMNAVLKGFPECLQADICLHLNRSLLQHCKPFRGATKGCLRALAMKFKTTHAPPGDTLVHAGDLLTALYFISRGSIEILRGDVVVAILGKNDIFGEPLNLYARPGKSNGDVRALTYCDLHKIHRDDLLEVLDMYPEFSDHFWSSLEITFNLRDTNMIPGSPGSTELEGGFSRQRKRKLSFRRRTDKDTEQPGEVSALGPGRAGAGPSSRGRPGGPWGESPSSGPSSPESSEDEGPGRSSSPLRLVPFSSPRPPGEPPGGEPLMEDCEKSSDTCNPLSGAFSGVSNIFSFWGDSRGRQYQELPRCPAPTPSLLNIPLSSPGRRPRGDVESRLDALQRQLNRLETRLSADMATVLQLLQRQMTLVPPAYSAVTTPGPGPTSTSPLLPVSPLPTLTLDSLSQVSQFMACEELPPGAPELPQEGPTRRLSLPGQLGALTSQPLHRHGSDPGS
# Method in brief: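 Cell line hERG-U2OS; dye FluxOR II, 1 h RT dark; Tl+ stimulus; ex 480/em 540 nm, read each second for 2 min.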
# [2] = biological target: Cytochrome P450 1A2 (Homo sapiens) (UniProt P05177); assay: Cytochrome P450 Family 1 Subfamily A Member 2 (CYP1A2) small molecule antagonists: luciferase reporter qHTS assay (AID 1671199); note: potency is the fitted concentration of half-maximal effect
# Cytochrome P450 1A2 (Homo sapiens), sequence (P05177 whole entry, looked up): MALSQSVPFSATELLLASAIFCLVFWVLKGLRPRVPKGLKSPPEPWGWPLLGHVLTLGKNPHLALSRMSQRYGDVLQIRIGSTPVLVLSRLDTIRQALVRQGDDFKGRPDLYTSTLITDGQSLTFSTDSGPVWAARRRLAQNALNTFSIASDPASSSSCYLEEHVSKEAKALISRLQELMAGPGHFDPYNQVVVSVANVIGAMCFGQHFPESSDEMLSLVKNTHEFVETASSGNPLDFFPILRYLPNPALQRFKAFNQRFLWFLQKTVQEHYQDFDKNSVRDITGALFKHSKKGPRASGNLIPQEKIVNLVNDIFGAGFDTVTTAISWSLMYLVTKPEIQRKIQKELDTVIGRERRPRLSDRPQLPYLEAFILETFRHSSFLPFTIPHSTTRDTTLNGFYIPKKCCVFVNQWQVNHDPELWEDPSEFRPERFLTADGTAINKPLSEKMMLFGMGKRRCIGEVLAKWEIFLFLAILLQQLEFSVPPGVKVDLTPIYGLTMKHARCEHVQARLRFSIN
# Method in brief: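 Room-temperature CYP1A2 reaction with proluciferin substrate: compounds added from DMSO, 10 min preincubation, NADPH regeneration for 1 h. Luciferin detection reagent then added; luminescence recorded as RLU.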
# [3] = biological target: Cytochrome P450 2C9 (Homo sapiens) (UniProt P11712); assay: Cytochrome P450 Family 2 Subfamily C Member 9 (CYP2C9) small molecule antagonists: luciferase reporter qHTS assay (AID 1671198); note: potency is the fitted concentration of half-maximal effect
# Cytochrome P450 2C9 (Homo sapiens), sequence (P11712 whole entry, looked up): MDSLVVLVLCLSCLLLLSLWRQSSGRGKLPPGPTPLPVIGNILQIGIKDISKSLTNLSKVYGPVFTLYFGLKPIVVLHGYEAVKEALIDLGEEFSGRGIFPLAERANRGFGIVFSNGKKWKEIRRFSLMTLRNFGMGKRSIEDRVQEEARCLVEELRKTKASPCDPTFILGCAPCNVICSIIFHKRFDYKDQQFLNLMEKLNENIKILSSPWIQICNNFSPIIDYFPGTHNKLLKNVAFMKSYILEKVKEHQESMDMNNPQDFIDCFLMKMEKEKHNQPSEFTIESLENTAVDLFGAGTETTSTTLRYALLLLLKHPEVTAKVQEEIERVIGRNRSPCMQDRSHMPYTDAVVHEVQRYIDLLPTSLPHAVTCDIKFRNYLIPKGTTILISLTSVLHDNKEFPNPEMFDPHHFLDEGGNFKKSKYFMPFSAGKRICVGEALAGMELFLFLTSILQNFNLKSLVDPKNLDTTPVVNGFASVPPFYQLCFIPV
# Method in brief: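 CYP2C9 activity was measured with a P450-Glo proluciferin substrate. Enzyme–substrate mix was held with compound for 10 min at room temperature, then NADPH regeneration solution was added for 1 h at 37C. Luciferin product was read as luminescence.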
# [4] = biological target: Cytochrome P450 3A4 (Homo sapiens) (UniProt P08684); assay: Cytochrome P450 Family 3 Subfamily A Member 4 (CYP3A4) small molecule antagonists: luciferase reporter qHTS assay (AID 1671201); note: series mostly up to about 120 µM
# Cytochrome P450 3A4 (Homo sapiens), sequence (P08684 whole entry, looked up): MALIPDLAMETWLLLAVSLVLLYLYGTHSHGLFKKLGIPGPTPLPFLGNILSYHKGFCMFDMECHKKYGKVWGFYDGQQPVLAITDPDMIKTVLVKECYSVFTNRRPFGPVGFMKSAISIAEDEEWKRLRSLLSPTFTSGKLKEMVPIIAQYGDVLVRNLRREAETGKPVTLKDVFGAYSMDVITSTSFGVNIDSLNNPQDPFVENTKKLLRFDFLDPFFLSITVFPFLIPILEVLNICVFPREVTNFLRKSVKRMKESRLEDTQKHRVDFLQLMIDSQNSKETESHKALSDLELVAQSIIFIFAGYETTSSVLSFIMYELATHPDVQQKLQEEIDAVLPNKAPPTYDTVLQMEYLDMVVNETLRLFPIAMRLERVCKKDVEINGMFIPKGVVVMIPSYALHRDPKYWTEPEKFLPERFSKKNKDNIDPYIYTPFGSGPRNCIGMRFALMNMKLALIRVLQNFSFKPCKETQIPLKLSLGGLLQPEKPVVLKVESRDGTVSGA
# Method in brief: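 Room-temperature assay throughout: 10 min compound–enzyme/substrate preincubation, 1 h reaction after NADPH regeneration solution, 20 min detection. Luciferin formed from proluciferin substrate is quantified by luminescence.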
# Note: nearly all actives have a fitted effect of over 50% in size.
Compound,Potency [1],Potency [2],Potency [3],Potency [4]
CCCCC1(COC(=O)CCC(=O)O)C(=O)N(c2ccccc2)N(c2ccccc2)C1=O,inactive,,,
CC1(C)O[C@@H]2C[C@H]3[C@@H]4CCC5=CC(=O)C=C[C@]5(C)[C@@]4(F)[C@@H](O)C[C@]3(C)[C@]2(C(=O)CO)O1,inactive,inactive,,
CCN(CC)C(=O)c1cccc(C)c1,inactive,,inactive,
CN1CCC[C@H]1c1cccnc1,inactive,inactive,,
O=c1[nH]cc(F)c(=O)[nH]1,inactive,32.9 µM (active) and inactive,inactive,inactive
C1=CC2C3C=CC(C3)C2C1 (stereo unspecified),inactive,57 µM (active),,inactive
CCCC[P+](CCCC)(CCCC)CCCC,21.8 µM (active) and 22.3 µM (active) and 12.3 µM (active),,,
C=C1CC[C@H](O)C/C1=C\C=C1/CCC[C@]2(C)[C@@H]([C@H](C)CCCC(C)C)CC[C@@H]12,inactive,,25 µM (active),
C/C=C/C=C/C(=O)O,inactive,,,
Cc1cccc(C)c1,inactive,inactive,inactive,inactive
NS(=O)(=O)c1cc2c(cc1Cl)NCNS2(=O)=O,inactive,,inactive,inactive
COc1ccc2c(c1)c(CC(=O)O)c(C)n2C(=O)c1ccc(Cl)cc1,inactive,inactive,22.6 µM (active) and 17.8 µM (active) and 13.8 µM (active),inactive
Oc1ccccc1,inactive,,,
Cc1ccc(S(=O)(=O)O)cc1,inactive,,,

# — PubChem BioAssay (Tox21)
